Source: PubChem BioAssay (NCI)
Compounds without any hit were thinned out: in the full panel of roughly 79,000, 15% have a hit. Values without a mark were called inactive. Active and inactive are the calls of the source. Cut-off read from the data, not from the text of the source: active = growth inhibition above about 70%; inactive = the rest.

Experiment: NCI Yeast Anticancer Drug Screen. Data for the rad50EPP+ strain (AID 151);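 note: 0% = growth of vehicle-treated control cultures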
Conditions: S. cerevisiae rad50 mutant strain, hits give high values
Experimental: Growth inhibition of yeast strains with defined genetic alterations is measured as a screen for potential anti-cancer activity. Selected strains with alterations in DNA damage repair or cell cycle control were exposed to compounds and growth inhibition was measured relative to vehicle treated controls. The strain used in this assay is rad50EPP+

Row | SMILES | growth inhibition (at 1.2 µM) [%] | growth inhibition (at 3.7 µM) | growth inhibition (at 11.0 µM) | growth inhibition (at 33.0 µM) | growth inhibition (at 100.0 µM)
1 | O=C(O)C1CCCCC1c1c2ccc(=O)c(O)c-2oc2c(O)c(O)ccc12 (stereo not given) | -9 | 0% | -24% | -39% | -48%
2 | COc1ccc(/C(C)=N/OC(=O)c2c(-c3ccccc3Cl)noc2C)cc1CN1CCOCC1 | -36 | -39% | -41% | -32% | -27%
3 | Cc1ccc(S/N=C\c2ccccc2O)cc1 | 4 | 3% | 6% | 17% | 35%
4 | N#Cc1ccc(C2NN=CC23C(=O)c2ccccc2OC3c2ccccc2)cc1 (stereo not given) | -2 | 0% | -1% | -3% | 3%
5 | O=[N+]([O-])c1cc(CCl)ccc1CCl | 16 | 44% | 89% (active) | 97% (active) | 98% (active)
6 | COc1cc(C2SCC(=O)N2c2ccc(-c3ccc(-n4c(-c5ccccc5)nc5ccccc5c4=O)cc3)cc2)cc(OC)c1OC (stereo not given) | -2 | -1% | 3% | 4% | -1%
7 | O=[N+]([O-])c1ccc2nc3ccccc3cc2c1 | 22 | 63% | 85% (active) | 90% (active) | 96% (active)
8 | O=C1C=CC(=O)N1c1ccc2c(c1)Cc1cc(NC(=O)C(F)(F)F)ccc1-2 | 29 | 73% (active) | 88% (active) | 91% (active) | 88% (active)
